# Gal4-VP16 FLuc – inhibits Gal4-VP16 luciferase reporter, ROR gamma counter-screen; 3.5% of 310,000 active; Potency, µM (highest dose often 53.6 µM), for inactives: top-dose activity, negative = inhibition, hits mostly inhibitors; Drosophila S2 Gal4-VP16 UAS-luciferase, luminescence, 20 h; AID 2546;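 also: Gal4-VP16 expression switched on by copper sulfate through the metallothionein promoter; potency is read from the fitted curve at half-maximal effect; % is scaled to controls: 0 for no effect and ±100 for the full control effect; nearly all actives have a fitted effect of over 50% in size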
# Giardia killer – kills Giardia lamblia. Giardia lamblia trophozoite viability. 0.15% of 340,000 active. activity change, % at 7.66 µM, hits read low. AID 540267; in the data active = activity change below about -80%; inconclusive = between about -30% and that limit;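 also: parasites exposed to compound for two days anaerobically before the ATP read; % is scaled to controls: 0 for no effect and ±100 for the full control effect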
#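 Killing of trophozoites was scored by loss of ATP luminescence after a 48 hrs anaerobic exposure to compounds at 37 deg C, using 100 cells per well.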
# ERG-DNA inh – ERG Ets/DNA interaction inhibition; P11308; fluorescence polarization, His-ERG Ets domain / labelled DNA; Potency, µM (doses to about 76.9 µM), for the others: at the top dose FP activity, negative = inhibition, actives largely listed as inhibitors; 0.028% of 370,000 active; AID 624246; active = well fitted inhibition curve with a large enough effect in the polarisation, with a control signal flat; inconclusive = small, poorly fitted or top-dose-only effect, or effect the other way, or a change in a side signal; inactive = no such curve, though single readings can be large or run the other way; the % refers to the polarisation;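 also: polarization taken with two DNA probes labelled with fluorescein and Texas red; potency is read from the fitted curve at half-maximal effect; % of control where 0% means no effect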
#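 His-tagged ERG Ets domain (1 uM in the protein solution; 300mM KCl, 50mM Tris-HCl, 1mM EDTA, 1mM DTT, pH 7.5) received compound, then a probe mix of 5 nM fluorescein-DNA and 100nM Texas-615-DNA. Fluorescence polarization was read for both dyes.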
# Integrin act MD – activates integrin-mediated alleviation for muscular dystrophy; 0.064% of 350,000 active; AID 624291; Potency, µM (highest dose often 38.3 µM), inactives show at the top dose activation, actives largely listed as activators; alpha7betagal myoblasts, beta-gal FDG fluorescence, 48 h;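 also: potency is read from the fitted curve at half-maximal effect; 100% = response of the positive control SU9516; nearly all actives have a fitted effect of over 60% in size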
#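 Alpha7betagal+/- myoblasts (passage 13) were plated 16-24 hr, then exposed to compounds (1:260 dilution of DMSO stock) for 48 hours at 37C. After MPER lysis, β-galactosidase reporter activity was read as FDG fluorescence (ex 480/em 540) after 30 minutes.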
# RORgamma inh – ROR gamma (mouse) transcription inhibition; P51450; Drosophila S2 Gal4-RORgamma UAS-luciferase reporter, 20 h; Potency, µM (doses to about 53.6 µM), for inactives: top-dose activity change, negative = inhibition, hits mostly inhibitors; AID 2551; 5.4% of 310,000 active; also: potency is read from the fitted curve at half-maximal effect; % is scaled to controls: 0 for no effect and ±100 for the full control effect; nearly all actives have a fitted effect of over 60% in size
# Target sequence (P51450 whole entry, looked up, the tested form may be a part): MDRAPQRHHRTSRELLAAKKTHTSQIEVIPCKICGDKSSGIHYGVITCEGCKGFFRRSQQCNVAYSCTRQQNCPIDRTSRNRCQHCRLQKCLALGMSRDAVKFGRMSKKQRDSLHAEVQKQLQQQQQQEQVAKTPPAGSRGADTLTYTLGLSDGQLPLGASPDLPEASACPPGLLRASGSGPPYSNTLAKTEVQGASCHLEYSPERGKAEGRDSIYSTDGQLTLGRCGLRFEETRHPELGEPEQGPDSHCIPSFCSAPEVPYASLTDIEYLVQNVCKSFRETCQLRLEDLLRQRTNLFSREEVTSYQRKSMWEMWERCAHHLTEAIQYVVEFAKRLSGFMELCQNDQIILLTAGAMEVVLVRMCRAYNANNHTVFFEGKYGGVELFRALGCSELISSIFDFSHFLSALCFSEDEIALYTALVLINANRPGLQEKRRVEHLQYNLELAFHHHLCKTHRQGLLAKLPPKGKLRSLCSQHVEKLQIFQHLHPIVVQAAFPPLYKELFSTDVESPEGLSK
#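 Drosophila S2 cells stably expressing Gal4-DBD/mouse RORγ fusion under metallothionein promoter plus UAS-luciferase; compound 1 h, then 700 uM CuSO4 induction for 20 h at ambient temperature; inhibition read as reduced luminescence.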
# * hit, by the source's call; u = inconclusive; x = not tested or not shown; [ ] = remark or other dose. The entries come from a sample that favours hits as a whole. Unless noted, calls follow the shape of the dose curve; as a rule, active = well fitted curve in the direction sought with a large enough effect; inconclusive = small, poorly fitted or top-dose-only effect, or another doubt; inactive = no such curve, though single readings can be large; an effect the other way counts as inactive or inconclusive.
SMILES,Gal4-VP16 FLuc,Giardia killer,ERG-DNA inh,Integrin act MD,RORgamma inh
Cc1ccc(-c2n[nH]c(=S)n2/N=C/c2ccc(C)o2)cc1,3.5µM*,13,7%,-2%,5µM*
CN(C)c1nc(N/N=C/c2ccccc2O)nc(Nc2ccc(F)cc2)n1,1.1µM*,6,20%,-30%,0.22µM*
Fc1ccc(N/N=C/c2ccncc2)c(F)c1,18%,7,1%,4%,u
Cc1nc2sc(-c3ccccc3)cc2c(=O)n1N,u,-12,7%,u,7.1µM*
O=C(N/N=C/c1ccc([N+](=O)[O-])o1)c1cc(-c2cccc(Br)c2)nc2ccccc12,u,-86*,-5%,-67%,3.2µM*
O=C(NCC1CCN(Cc2ccccc2Cl)CC1)c1cc2ccc3cccnc3c2[nH]1,x,x,-12%,x,x
Cc1ccc(C)c2sc(NC(=O)c3ccc(S(=O)(=O)N4CCC(C)CC4)cc3)nc12,x,x,1%,x,x
O=C(N/N=C/c1cccn1-c1ccccc1)c1ccncc1,20µM*,0,3%,-14%,3.5µM*
O=C(NNc1ccccc1[N+](=O)[O-])Nc1ccccc1,2%,3,4%,-32%,5%
Cc1ccc(NC2=CC(=O)c3sc(C)nc3C2=O)cc1,2.5µM*,x,x,x,2.2µM*
CC(C)(C)c1nc(SCC(=O)N2CCCC2)c2ccccc2n1,-7%,-9,-2%,-6%,-18%
CC(C)(C)NC(=S)Nc1ccc(Br)cc1,-84%,0,-2%,-50%,2µM*
COc1ccccc1N1C(=O)CC(Sc2nccc(C)n2)C1=O (centres undefined),u,-10,-1%,-30%,11µM*
Cc1ccccc1-n1c(=S)[nH]c2nc3c(cc2c1=O)CCCC3,4.5µM*,-13,-2%,-7%,1.3µM*
O=C(Nc1ncc(Cc2ccc(SC(F)F)cc2)s1)c1ccccc1,20µM*,-3,-9%,-15%,13µM*
N=c1n(CCN2CCOCC2)c2ccccc2n1CC(=O)c1cccc([N+](=O)[O-])c1,2%,-8,3%,11%,18%
CC(=O)NCC(=O)NC1CCCc2c1cnn2-c1ccc(C(C)(C)C)cc1 (centres undefined),-30%,15,-4%,-2%,u
C/C(=C\C(=S)Nc1ccccc1)Nc1ccccc1,u,0,-10%,4%,10µM*
S=C(N/N=C/c1ccc(Br)cc1)N1CCCCC1,0.89µM*,-24,-9%,27%,1.4µM*
COC(=O)c1ccc(/C=C2/SC(=S)N(CCCC(=O)Nc3ccccn3)C2=O)cc1,1.8µM*,4,11%,-43%,1.1µM*
CC1CCCCN1C(=O)COC(=O)c1ccc(S(C)(=O)=O)c([N+](=O)[O-])c1 (centres undefined),x,-12,x,x,x
CC(=O)Nc1cnc(NC(=O)c2cccc(F)c2)cc1C,u,7,-1%,11%,4µM*
CN(C)C(=O)C1C2NC(=S)N(c3cccc(Cl)c3)C1(C)Oc1ccc(Cl)cc12 (centres undefined),u,-11,-7%,u,10µM*
COc1ccc(NC(=O)C2CCCN2C(=O)Nc2ccc(OC)cc2)cc1 (centres undefined),8%,7,-1%,u,7%
O=C(O)CC(NC(=O)C12CC3CC(CC(C3)C1)C2)c1ccc(OC2CCCC2)cc1 (centres undefined),-1%,-18,-18%,12%,6%
SMILES,Gal4-VP16 FLuc,Giardia killer,ERG-DNA inh,Integrin act MD,RORgamma inh
O=C(CNC(=O)c1ccc(Cl)cc1)c1ccc(Br)cc1,20%,12,0%,0%,24%
CCCOC(=O)Nc1ccc(N2CCCCC2)cc1,u,-14,6%,13%,11µM*
CCc1c(C)nc2ncnn2c1NCCc1ccc(Cl)cc1,11µM*,0,3%,-51%,u
Cc1nc(N(C)Cc2ccccc2)c2c(C)c(C)sc2n1,u,-2,-3%,-27%,20µM*
c1ccc(Cn2c(CN3CCCC3)nc3ccccc32)cc1,u,17,-2%,8%,14µM*
CC1=NN(C(=O)Cc2ccccc2)C(O)(c2cccnc2)C1 (centres undefined),7.9µM*,4,-2%,17%,6.3µM*
CC[C@H](C)[C@H](NC(=O)[C@H](CCC(=O)O)NC(=O)CNC(=O)[C@@H](NC(=O)[C@@H]1CCCN1C(=O)[C@@H](NC(=O)[C@@H]1CCCN1C(=O)[C@@H]1CCCN1C(=O)[C@H](CC(N)=O)NC(=O)[C@H](CC(N)=O)NC(=O)[C@@H](NC(=O)[C@H](CCSC)NC(=O)[C@H](Cc1c[nH]c2ccccc12)NC(=O)CNC(=O)[C@@H](NC(=O)[C@H](CCC(N)=O)NC(=O)[C@@H](N)CCC(=O)O)[C@@H](C)CC)[C@@H](C)O)[C@@H](C)CC)C(C)C)C(=O)O,-5%,x,x,x,-26%
COC(=O)c1[nH]c2ccc(C)cc2c1NC(=O)CN1CCN(c2ccccc2)CC1,11µM*,-12,-7%,-46%,u
CCn1nnc(NC(=O)c2ccc([N+](=O)[O-])o2)n1,u,-103*,-1%,-53%,-21%
O=C(NNC(=S)NC(=O)c1ccccc1)c1ccc([N+](=O)[O-])cc1,1.4µM*,u,-5%,0%,3.5µM*
CC1CCN(C(=S)c2cn(Cc3ccc(F)cc3)c3ccccc23)CC1,11µM*,-7,-3%,-42%,5µM*
CCOC(=O)c1sc(NC(=O)c2ccco2)c(C#N)c1C,16%,1,5%,5%,u
N=C1SCC(=O)N1c1nc(-c2ccccc2)cs1,-4%,-4,x,16%,8.9µM*
COc1cccc(-c2nn(-c3ccccc3)cc2C(=O)n2nnc3ccccc32)c1,4%,8,-2%,-13%,u
COc1ccc(NC(=O)c2ccc(S(=O)(=O)N(C)C)cc2)cc1OC,-1%,-1,0%,15%,-2%
CC(=O)c1cccc(N=Cc2c(O)ccc3ccccc23)c1,2%,6,-2%,11%,-25%
Cc1ccc(NC(=S)NC(=O)C2CC2)c(C)c1,7.1µM*,8,-3%,11%,5µM*
CCOc1nc(Nc2ccc(OC)c(Cl)c2)nc(OCC)n1,-4%,-11,-3%,9%,0%
CCOc1cc(C(=S)N2CCCCC2)ccc1OS(=O)(=O)c1ccc(Br)cc1,-12%,6,-8%,-37%,7.1µM*
NNC(=S)NC1CCS(=O)(=O)C1 (centres undefined),4.5µM*,12,9%,0%,2.8µM*
COc1ccc(CC2S/C(=N/N=C/c3ccc(O)cc3)NC2=O)cc1 (centres undefined),-5%,-3,8%,2%,-32%
CCN(CC)CCNC(=O)c1ccc(NC(=O)c2cccc(S(=O)(=O)N3CCc4ccccc43)c2)cc1,x,8,4%,-53%,x
O=C(O)CCCCCNC(=O)CCn1nnc2ccccc2c1=O,0%,60,4%,14%,22%
CC(=O)N1CCN(c2ccc(NC(=S)NC(=O)c3ccccc3)cc2)CC1,-11%,-5,-12%,21%,-17%
Cc1cc(C(=O)COC(=O)c2ccc[nH]c2=O)c(C)n1-c1ccccc1F,u,-12,2%,18%,u
O=C(NCc1ccccc1)c1cccc(COc2cccc(Cl)c2)c1,3%,-6,3%,-19%,43%
O=C(CCc1ccccc1)NNC(=S)NCCc1ccccc1,u,-6,0%,-18%,7.9µM*
CCCCCC(=O)Nc1ccc(Cl)cn1,-13%,1,1%,2%,40%
COC(=O)CSc1nc(N)c2c3c(sc2n1)C(c1ccccc1)SC(c1ccccc1)C3 (centres undefined),11µM*,-21,9%,-54%,10µM*

# Screening results deposited in PubChem BioAssay by National Center for Advancing Translational Sciences (NCATS).
